# In all, about 360,000 compounds went through this assay and about 3,500 (0.97%) were called active. The sample as a whole holds a higher share of actives than the screen did. Unmarked numbers belong to inactive results.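 How the source made its calls: active means activation above a per-plate cutoff, the mean activation of sample wells on that plate plus 3 SD (cut at about 8% in these data); inactive means the rest.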
# Target: Melanocortin receptor 4 (Homo sapiens) (UniProt P32245)
# Assay: activators of MC4R beta-arrestin recruitment – cell-based, luminescence, agonist arm of biased-ligand search, primary screen (AID 540308)
# Settings: U2OS MC4R beta-arrestin complementation, at 8.9 µM, hits give high values, percent of melanotan II response, DMSO zero
# Sequence of Melanocortin receptor 4 (Homo sapiens) (P32245 whole entry, looked up): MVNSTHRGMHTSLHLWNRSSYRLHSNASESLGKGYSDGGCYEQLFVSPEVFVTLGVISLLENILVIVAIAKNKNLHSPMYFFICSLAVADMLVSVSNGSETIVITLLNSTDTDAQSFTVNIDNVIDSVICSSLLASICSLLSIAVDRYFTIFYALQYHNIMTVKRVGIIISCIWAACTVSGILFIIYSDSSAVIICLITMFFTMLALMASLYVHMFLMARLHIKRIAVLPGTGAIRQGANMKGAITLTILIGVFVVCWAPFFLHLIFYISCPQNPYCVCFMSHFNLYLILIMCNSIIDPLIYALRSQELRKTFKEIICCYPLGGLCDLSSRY
row,Compound,activation
1,CCc1ccc(CNC(=O)C2CC(=O)N(CCc3ccc(C)cc3)C2)cc1 (configuration not stated),-0.56%
2,COc1ccc(S(=O)(=O)N2CCOC2CNC(=O)C(=O)NCc2ccncc2)cc1C (configuration not stated),0.29%
3,CCCOc1ccc(/C=N/NC(=O)C2CC2)c(OCCC)c1,0.66%
4,O=C(O)c1ccccc1-c1cccc2nncn12,1.15%
5,COc1ccc(/C=C/C(=O)c2c(O)cc(OC)cc2OC)cc1,-0.69%
6,CC1(C(=O)NS(=O)(=O)c2cccc(OC(F)F)c2)CCN1C(=O)C1CC1 (configuration not stated),-1.02%
7,Cc1cc(C(=O)N2CCCC2(C)C(=O)O)c(C)o1 (configuration not stated),-0.89%
8,COc1ccc(-c2cc(NC=O)c3ncc(-c4cc(OC)c(OC)c(OC)c4)n3c2)c(OC)c1,7.55%
9,CC1(C(=O)NS(=O)(=O)c2ccccc2)CCN1C(=O)C/C=C/c1ccccc1 (configuration not stated),-2.25%
10,CN(C)CCN(C(=O)C1=COCCO1)c1nc2ccc(Cl)cc2s1,1.13%
11,O=C(NCc1cccc(C(F)(F)F)c1)c1ccc2sc(COCCO)nc2c1,-1.45%
12,COc1ccc(Cl)cc1-c1cc(C(=O)Nc2cc(OC)c(OC)c(OC)c2)[nH]n1,3.58%
13,CN(Cc1ccccc1)C(=O)c1ccc(COc2ccccc2)cc1,-0.25%
14,CCOC(=O)c1[nH]c2c(c1-c1ccccc1)C(=O)CC(c1ccc(Cl)cc1)C2 (configuration not stated),13.1% (active)
15,CCc1cccc(NC(=S)N(CCN(C)C)C2CCN(C(C)C)CC2)c1,-0.19%
16,O=C(Nc1cccn(Cc2ccccc2Cl)c1=O)NC1CCCCC1,-3.02%
17,O=C(Nc1nnc([C@H]2C[C@H](O)[C@@H](CO)O2)s1)c1cccc(Cl)c1,0.51%
18,CC(=O)c1ccc(Nc2nc(C(N)c3ccccc3Cl)cs2)cc1 (configuration not stated),-0.98%
19,COc1ccccc1NC(=O)Nc1nnc(Cc2ccc(F)cc2)s1,13.2% (active)
20,CCCCN(C=O)c1c(CC)nc2c(OCCC3CCCCC3)cccn12,-0.53%
21,CC1(Cc2ccccc2C#N)C(=O)Nc2ccc(-c3ccc4[nH]ccc4c3)cc21 (configuration not stated),-2.44%
22,CC1(C(=O)NS(=O)(=O)c2ccc3ccccc3c2)CCN1C(=O)C1(c2ccc(Cl)cc2)CCC1 (configuration not stated),-0.24%
23,COc1ccc(NC(=O)C2Cc3c(-c4ccc(Cl)cc4)ccnc3O2)cc1 (configuration not stated),2.27%

row,Compound,activation
1,C=CCn1c(SCC(=O)c2ccc(Br)cc2)nnc1C(C)NC(=O)Cc1ccc(OC)cc1 (configuration not stated),9.94% (active)
2,O=C(c1cc(-c2cccc(O)c2)on1)N1CCc2ccccc2C1,11.5% (active)
3,CC(=O)NC(c1ccccc1)c1nc(-c2cccc(C(C)C)c2)cs1 (configuration not stated),-1.73%
4,OC[C@@H]1CN(Cc2ccc3c(c2)OCO3)C[C@H](n2cnc3c(NCc4ccco4)ncnc32)O1,0.72%
5,CC(=O)Nc1ccc(NC(=O)c2sc3nc4c(c(-c5ccc(C)cc5)c3c2N)CCC4)cc1,11.7% (active)
6,Cc1ccccc1-c1nc(NC(C)C)nc2cc(-c3ccccc3)sc12,-0.61%
7,NC(N)=Nc1nc(-c2ccccc2)c2cc(Cl)ccc2n1,9.69% (active)
8,CCOC(=O)c1ccc(-c2ccc3ncnc(N(C)Cc4sccc4C)c3c2)o1,1.6%
9,CC(C)NC(=O)C1(C)CCCCCN1C(=O)c1ccc(-c2ccccc2)cc1 (configuration not stated),-1.12%
10,CCCNC(=O)C1(C)CCN(Cc2ccc(Cl)c(Cl)c2)C1 (configuration not stated),-2.21%
11,Cn1cccc1C(=O)NNC(=O)COc1ccc(Br)cc1,-1.12%
12,CCOC(=O)C1(C)CCCN(C(=O)c2cccc(Cl)c2)C1 (configuration not stated),0.39%
13,CCN1C[C@@H]2[C@@H]3C(=O)N(Cc4ccccc4)C(=O)[C@@H]3[C@](Cc3ccccc3)(C(=O)OC)N2C1=NC1CCCCC1,13.2% (active)
14,CC1(C(=O)Nc2cccc3cccnc23)CCN1C(=O)CCC1CCCC1 (configuration not stated),0.32%
15,Cn1nnnc1SCC(=O)Nc1sccc1C(N)=O,0.49%
16,Cn1c(NCc2cccnc2)nc2cc(-c3ccc(F)cc3)sc2c1=O,1.42%
17,Cc1ccccc1S(=O)(=O)NC(=O)C1(C)CCN1C(=O)C1(c2ccccc2)CCCC1 (configuration not stated),-0.26%
18,NC(c1ccccc1)c1csc(NC(=O)Nc2cccc(C(F)(F)F)c2)n1 (configuration not stated),7.09%
19,CCSc1nnc(-c2cc3c(s2)-c2ccccc2CC3)o1,-0.34%
20,Cc1cccnc1CC(C)NC(=O)c1cc(COc2cncc(Cl)c2)on1 (configuration not stated),0.62%
21,COc1cccc(CNC(=O)c2nnn(CC(=O)Nc3cc(Cl)ccc3C)c2N)c1,11.7% (active)
22,COc1cccc(CN2CCC(C(=O)NC(c3ccc4c(c3)OCO4)c3ccccn3)CC2)c1 (configuration not stated),-1.26%
23,CCCS(=O)(=O)NC(=O)C1(C)CCCN(C(=O)c2cccs2)C1 (configuration not stated),-0.48%

row,Compound,activation
1,NC(Cc1ccc(F)cc1)c1csc(Nc2nncc3ccccc23)n1 (configuration not stated),6.94%
2,OC(c1ccccc1)c1nc(-c2cnc3ccccc3c2)cs1 (configuration not stated),-1.73%
3,COc1cc(/C=C2\Oc3ccc(C#Cc4ccc(O)cc4)cc3C2=O)cc(OC)c1,10.2% (active)
4,O=C(NCCCN1CCOCC1)c1cc(-c2cccc(O)c2)on1,-2.51%
5,CCOc1ccc(/C=C/C(=O)OCC(=O)c2ccccc2OC)cc1OC,12.9% (active)
6,COc1cccc(-c2cc(NC(C)=O)c3ncc(-c4cccc(C(C)=O)c4)n3c2)c1,3%
7,CSc1ccc(/C=N/NC(=O)c2cccc(Cl)c2)cc1,1.13%
8,COC(=O)c1ccc(NCc2cc(O)ccc2O)cc1,-1.55%
9,O=C(CSc1nc2ccccc2c(=O)[nH]1)Nc1nc(-c2ccc(Br)cc2)cs1,0.03%
10,COC(=O)c1c(C)[nH]c(C(=O)NCCc2ccc(S(N)(=O)=O)cc2)c1C,0.27%
11,CC1(C(=O)NCc2ccc3c(c2)OCO3)CCN1C(=O)Cc1cccc2ccccc12 (configuration not stated),-2.21%
12,NC(Cc1ccccc1)c1csc(Nc2cc(Oc3ccccc3)ncn2)n1 (configuration not stated),4.18%
13,O=C(O)COc1ccc(/C=N/O)cc1Br,-1.99%
14,CCCCOC(=O)c1[nH]c(C)c(C(=O)OC)c1C,-0.04%
15,Oc1c(Cl)cc(Cl)c(Cl)c1Cc1c(O)c(Cl)cc(Cl)c1Cl,9.22% (active)
16,CNc1cncc(-c2ccc(NS(C)(=O)=O)cc2)n1,-1.66%
17,COc1ccc(CNc2nnnn2C)cc1,-2.31%
18,Cc1cccc(C)c1Cn1c(C)c(C(=O)NCc2cccc(Cl)c2)sc1=O,-0.04%
19,Cc1cccc(NC(=O)CN2CCN(CC(=O)NCC3(N4CCCCC4)CCCCC3)CC2)c1C,-0.84%
20,CN(C)C(=O)c1cccc(-c2cnc3sc(NCc4ccc5c(c4)OCO5)nn23)c1,0.82%
21,CCOC(=O)N(C)c1c(CC)nc2c(OCc3ccccc3C(=O)OC)cccn12,-1.73%
22,Cc1ccccc1C(=O)N1CCN(c2ccc(NC(=O)c3cccs3)cc2)CC1,-4.77%
23,COc1cc(Cn2c3ccc(NC(=O)CC(C)c4ccccc4)cc3c(=O)n2C)ccc1F (configuration not stated),1.46%

row,Compound,activation
1,CSc1ccc(S(=O)(=O)NCc2ccc(Cl)cc2)cc1,10.2% (active)
2,CC1(C(=O)NS(=O)(=O)c2ccc(C#N)cc2)CCN1C(=O)CC1CCCC1 (configuration not stated),-0.26%
3,CCNC(=O)C1(C)CCCN(Cc2noc(-c3ccccc3OC)n2)C1 (configuration not stated),0.8%
4,OC[C@@H]1CN(Cc2ccncc2)C[C@H](n2cnc3c(N4CCN(c5ccccc5)CC4)ncnc32)O1,0.16%
5,COc1cc(CNc2ncnc3c2ncn3[C@H]2CN(Cc3cccs3)C[C@@H](CO)O2)cc(OC)c1OC,1%
6,Cc1c(C(=O)N2CCN(c3ccc(F)cc3)CC2)oc2c1C(=O)CCC2,-0.69%
7,COc1ccc(NC(=O)C2Cc3c(-c4cccc(NC(C)=O)c4)ccnc3O2)cc1OC (configuration not stated),-0.44%
8,CCOC(=O)C1CCCN(C(=O)c2ccc(C)c(F)c2)CC1 (configuration not stated),-1.19%
9,CCc1cc2c(N3CCN(c4nnc(CC)s4)CC3)ncnc2s1,1%
10,Cc1ccc(-c2csc(SCC(=O)Nc3cc(C)on3)n2)cc1,12.5% (active)
11,Cc1cc(NS(=O)(=O)c2ccc(NC(=O)c3cccc(OC(F)F)c3)cc2)nc(C)n1,0.09%
12,COc1ccc(C(N)c2csc(NC(=O)Nc3cccc(C(F)(F)F)c3)n2)cc1 (configuration not stated),9.99% (active)
13,COc1ccccc1-c1cc(NC(C)=O)c2ncc(-c3ccc(F)cc3)n2c1,10.3% (active)
14,O=C(NC1CC1)c1cccc(Br)c1,-2.46%
15,CN1CCC(CN)(N2CCN(c3ccccc3)CC2)CC1,0.54%
16,O=C(CCCCCN1C(=O)c2cccc3cccc(c23)C1=O)NCc1ccco1,19.2% (active)
17,CCNC(=O)C1CCCN(C(=O)c2cc(F)ccc2C)CC1 (configuration not stated),1.6%
18,COc1ccc(C(=O)c2oc3ccc(Br)cc3c2NC(C)=O)cc1,11.7% (active)
19,CCc1nc2c(OCC(=O)C(C)(C)C)cccn2c1N(C)C(=O)c1ccccc1F,-1.02%
20,COc1ccc(NC(=O)C2(C)Cc3c(-c4cccc(NC(C)=O)c4)ccnc3O2)cc1 (configuration not stated),-0.48%
21,Cc1nc(C(F)(F)F)ccc1C(=O)N1CCC1(C)C(=O)NS(=O)(=O)c1ccccc1 (configuration not stated),-2.41%
22,CC(=O)c1cccc(-c2cnc3c(NC=O)cc(-c4ccc(N5CCN(C)CC5)cc4)cn23)c1,-0.45%
23,O=C(COC(=O)c1cccc(Br)c1)Nc1cccc2c1C(=O)c1ccccc1C2=O,22.1% (active)

# Reference: PubChem BioAssay AID540308 (The Scripps Research Institute Molecular Screening Center, 2011)
